# JMJD2A Tudor inh – inhibitors of human JMJD2A Tudor domain | AlphaScreen JMJD2A-Tudor / H3K4me3 peptide binding | Potency, µM (series often up to 114 µM), without a hit: top-dose activity change, negative = inhibition, usual class: inhibitors | 390,000 tested, 4.4% active; further: on the % scale 0 is the no-effect control and ±100 the full control effect; nearly all actives have a fitted effect of over 50% in size
# PLK1 PBD inh – PLK1 (human) polo-box domain binding inhibition; P53350; Plk1 PBD binding of FITC phosphopeptide, fluorescence polarization; AID 720504; Potency, µM, inactives show max response, negative = inhibition, most hits filed as inhibitors; 360,000 tested, 2.8% active; further: series mostly up to about 57 µM; on the % scale 0 is the no-effect control and ±100 the full control effect; nearly all actives have a fitted effect of over 65% in size
# Sfp inh – blocks B. subtilis Sfp PPTase activity; Potency, µM, for the others: largest response in the series, negative = inhibition, actives largely listed as inhibitors; Biochemical Sfp PPTase activity, qHTS; 310,000 tested, 3.5% active; Q9F4F7; AID 1490;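 further: the enzyme is Sfp with the accession as filed and its product quenches rhodamine fluorescence; 0% = enzyme reaction without inhibitor and -100% = no enzyme wells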
#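 Buffer: 50 mM Hepes-Na pH 7.6, 10 mM MgCl2, 0.01% Nonidet P-40, 0.01% BSA. Enzyme 15 nM, pre-exposed to compound 15 min; substrates then added and fluorescence change tracked over 30 min.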
# G9a block – G9a (human) methyltransferase inhibition; Q96KQ7; G9a H3K9 monomethylation, AlphaScreen, 2 h; Potency, µM (highest dose often 102 µM), without a hit: at the highest dose activity, negative = inhibition, hits mostly inhibitors; 350,000 tested, 8.8% active; further: on the % scale 0 is the no-effect control and ±100 the full control effect; nearly all actives have a fitted effect of over 75% in size
#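 G9a (20 nM) preincubated 15 min RT with compounds, then 500 nM biotinylated H3K9 peptide and 20 uM SAM added; 2 h RT reaction. Monomethyl-H3K9 product detected by AlphaScreen with anti-H3K9me1 antibody, streptavidin donor and anti-rabbit IgG acceptor beads.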
# BAZ2B block – blocks human BAZ2B; 360,000 tested, 4.4% active; Potency, µM (top dose mostly 114 µM), without a hit: at the top dose activity change, negative = inhibition, actives largely listed as inhibitors; AlphaScreen BAZ2B-H3K14Ac peptide displacement; AID 504333; further: on the % scale 0 is the no-effect control and ±100 the full control effect; nearly all actives have a fitted effect of over 60% in size
#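 AlphaScreen displacement of biotin-H3(5-23)K14Ac peptide (50 nM final) from BAZ2B (50 nM final) in PBS pH 7.4, 0.01% Tween-20; complex preformed 30 min RT, then compounds (top 110 uM) 30 min RT, beads 20 min dark.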
# HP1b binding inh – inhibitors of HP1-beta chromodomain binding to methylated histone tails; AlphaScreen HP1-beta / biotin-H3K9me3 peptide binding; 390,000 tested, 0.56% active; Potency, µM (series often up to 114 µM), without a hit: at the highest dose activity change, negative = inhibition, usual class: inhibitors; AID 540317; further: nearly all actives have a fitted effect of over 70% in size
#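 Compound inhibition of the preformed complex between 50 nM HP1-beta and 50 nM biotinylated H3K9me3 peptide was read by AlphaScreen. Buffer was PBS pH 7.4 with 0.01% Tween-20. Incubations ran 30 min at room temperature, with 10 ug/mL donor/acceptor beads.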
# Active calls of the source: *; ? = inconclusive; . = not tested or not shown; ! = not active in a repeat; [ ] = another dose, or the depositor's remark. In the library only some 12% were active in any assay of this set; here they are far more common. The call rests on the fitted dose curve; in most records, active means well fitted curve in the direction sought with a large enough effect; inconclusive means small, poorly fitted or top-dose-only effect, or another doubt; inactive means no such curve, though single readings can be large; an effect the other way counts as inactive or inconclusive. Potency means the concentration at half of the fitted maximal effect.
SMILES,JMJD2A Tudor inh,PLK1 PBD inh,Sfp inh,G9a block,BAZ2B block,HP1b binding inh
Cc1ccc(CNC(=O)COCc2cc(-c3cccs3)on2)cc1,-9.9%,.,.,-3.9%[59 µM],1.0%,26.6%
Cc1sc(NC(=O)c2cc(-c3ccc(Cl)cc3)nc3ccccc23)c(C(N)=O)c1C,-13.8%,13.4µM*,?,12.6µM*,1.8%,?
COc1ccc(-n2c(SC(C)C(=O)Nc3ccc(NC(C)=O)cc3)nc3ccccc3c2=O)cc1OC (stereo unspecified),-23.9%,-13.5%,-3.7%,?,-8.8%,20.8%
CCCCn1c(N)c(N(Cc2ccccc2OC)C(=O)c2cc(=O)[nH]c3ccccc23)c(=O)[nH]c1=O,-12.4%,-0.9%,.,35.5µM*,33.9%,6.0%
CCOC(=O)c1c(C)oc2c1c(C=NCCO)c(O)c1ccccc12,?,-21.2%,50.1µM*,50.1µM*,-38.7%,-2.1%
CN(C(=O)c1ccoc1)c1ccccc1I,-0.7%,.,-1.2%,.,.,34.2%
COc1ccc(S(=O)(=O)Nc2ccc3oc4c(c3c2)C(=O)CC(C)(C)C4)cc1,7.3%,.,.,-0.5%[59 µM],4.1%,33.4%
COc1ccc(-c2nc(SCC(=O)Nc3ccc4c(c3)OCO4)c(-c3ccc(OC)cc3)[nH]2)cc1,?,.,.,12.6µM*,79.4µM*,-16.3%
Cc1cc(NC(=O)CSc2nnnn2-c2ccc(C(C)C)cc2)no1,?,26.7µM*,13.7%,13.1%,-11.2%,-21.5%[57 µM]
COc1cc(NC(=O)C2=C(N3CCOCC3)/C(=C/c3ccc(Cl)cc3)CC2)cc(OC)c1OC,-16.0%,-3.2%,?,13.4%,8.7%,24.8%
O=C(O)c1ccc(N=NNc2cccc([N+](=O)[O-])c2)cc1,-16.1%,-7.6%,6.2%,44.7µM*,-29.6%,-4.0%
CN(C(=O)CC1C(=O)NCCN1Cc1cccc(F)c1F)C1CCOCC1 (stereo unspecified),-4.2%,-11.9%,-3.0%,?,-13.3%,46.2%
COc1ccc(-c2sc3cc(OC)c(OC)cc3c2C#CCO)cc1,20µM*,-13.1%,.,.,.,24.2%
O=C(c1cc2ccccc2o1)N1CCN=C1SCc1cccnc1,12.6%,-5.4%,10.6%,-0.8%,-18.1%,29.4%
CCN(CC)C(=O)Cn1cc(S(=O)(=O)CC(=O)Nc2ccc3c(c2)OCCO3)c2ccccc21,4.2%,-3.0%,13.1%,56.2µM*,.,39.8%
CCOc1ccc(NC(=O)/C(C#N)=C/c2ccc(N3CCCC3)c(C)c2)cc1,-8.9%,19.5%,-8.1%,1.6%[59 µM],1.5%,17.3%
Cc1ccc(C(=O)NC2CC3CCCC(C2)N3C(=S)NCc2ccco2)cc1 (stereo unspecified),-24.1%,?,44.7µM*,?,-27.0%,-20.1%
CCCCNc1ccc2c(c1)C1CC2CCN1C(=O)OCc1ccccc1 (stereo unspecified),25.1µM*,-16.0%,.,.,.,-18.1%
CN(C)c1cccc(C(=O)Nc2nc3ccc(S(=O)(=O)N4CCCC4)cc3s2)c1,-32.1%,.,.,?,-6.1%,32.3%[57 µM]
CCOC(=O)c1cccc(OCC(O)CNCCOc2ccccc2F)c1 (stereo unspecified),17.8µM*,-10.8%,-21.7%,50.1µM*,?,70.8µM*
CCOCCCn1c(SCC(=O)NC2CCCC2)nc2ccccc2c1=O,?,26.7µM*,-0.3%,40.7%[0.501 µM],12.6%,23.2%
Oc1ccc2ccccc2c1C=Nc1ccc(N2CCOCC2)cc1,50.1µM*,-7.8%,-26.4%,?,39.8µM*,?
CCN(CC)C(=O)C[n+]1ccc(C(N)=O)cc1,-18.2%,26.7µM*,-1.8%,-30.8%,-35.6%,-7.6%
CCC(CC)C(=O)N(C)c1c(C)nc2c(OCc3ccc(Cl)cc3)cccn12,.,-6.9%,.,.,.,.
CCn1c(C)c(C)c2cc(C(=O)NCCCN3CCCCC3)ccc21,?,-1.2%,3.7%,?,39.8µM*!,1.2%
SMILES,JMJD2A Tudor inh,PLK1 PBD inh,Sfp inh,G9a block,BAZ2B block,HP1b binding inh
CC(CCC(=O)O)C1CCC2C3CC[C@@H]4CCCC[C@@]4(C)C3CC[C@@]12C (stereo partly specified),.,.,11.0%,.,.,.
C=CCN1C(=O)/C(=C/c2ccc(OC(C)=O)c(OCC)c2[N+](=O)[O-])SC1=S,25.1µM*,-18.6%,15.8µM*,6.31µM*,11.2µM*,15.8µM*
C/C(=N\NC(=O)CC1N=C(Cc2ccccc2)NNC1=O)c1ccc(Cl)cc1Cl (stereo unspecified),-2.8%,-1.2%,2.5%,30.0%[12.7 µM],-5.0%,57.2%
CCn1cnc2c(Nc3ccc(CC(=O)N=C(N)N)cc3)nc(C#N)nc21,-20.5%,.,.,.,.,.
Cn1c(CCN2CCOCC2)nc2cc(NC(=O)COc3ccccc3)ccc21,-16.2%,-7.7%,9.2%,-33.4%,-5.0%,10.3%
Cc1ccc(NC(=O)[C@@H](CC(C)C)NC(=O)[C@@H]2Cc3ccccc3CN2)cc1,-24.7%,-18.0%,10.7%,?,-19.4%,48.7%
Cc1[nH]n(-c2ncc(-c3ccc(Cl)cc3)s2)c(=O)c1C(c1ccc(Cl)cc1)C(C#N)C#N (stereo unspecified),56.2µM*,9.47µM*,?,?,?,?
COc1ccc(CN2CCC(N3CC(C)OC(C)C3)CC2)c(OC)c1OC (stereo unspecified),20µM*,-2.4%,56.2µM*,.,?,?
CCOC(=O)c1ccccc1NC(=O)CSc1cn(CC(=O)N2CCCCC2)c2ccccc12,-9.2%,.,.,-1.3%[59 µM],-13.5%,29.6%
O=C(COC(=O)CCc1nc2ccccc2c(=O)[nH]1)NC(=O)NC1CCCC1,-30.9%,-14.0%,0.9%,10µM*,-0.5%,33.4%
CCc1ccc(NC(=O)CCC(=O)N2CCSc3ccccc32)cc1,-12.7%,-0.9%,-4.4%,16.5%,6.1%,22.8%
COc1cccc(NC(=O)Cn2c(=O)ccc3cc(S(=O)(=O)N4CCC(C)CC4)ccc32)c1,-20.0%,.,.,0.0%[59 µM],-1.3%,20.9%[57 µM]
CCc1cc(=O)oc2cc(C)c(CN3CCCC3)c(O)c12,20µM*,?,89.1µM*,44.7µM*,17.8µM*,-50.9%
CC(C)CCNC(=O)C1CCN(C(=O)c2cc3sccc3n2Cc2ccc(Cl)cc2)CC1,5.1%,.,.,6.3%[59 µM],-20.9%,32.7%
Cc1ccc(NC(=O)Cn2cc(S(=O)(=O)N3CCN(c4ccccc4F)CC3)c3ccccc3c2=O)cc1F,-10.6%,.,.,-21.4%[59 µM],-11.7%,20.2%
COc1ccc([S+](=O)([O-])N2CCN([S+](=O)([O-])c3ccc4c(c3)OCCO4)CC2)c(OC)c1,-25.3%,.,.,.,.,.
O=C1[C@H]2[C@H]3[C@H](O)[C@H](O)C/C(=N/OC[C@@H](O)COCc4ccco4)[C@@H]3CC[C@@H]2C(=O)N1C[C@@H]1CCCO1,.,.,0.8%,.,.,.
CCNc1ncc2nc(-c3cc(F)cc(F)c3)c(=O)n(C[C@H]3CCCO3)c2n1,.,.,11.0%,2.2%[0.501 µM],.,.
CC(=O)c1ccc(NC(=O)C(C)Sc2nnc3ccccn23)cc1 (stereo unspecified),-13.9%,-5.3%,.,-21.2%[59 µM],9.4%,44.5%
CCOC(=O)C1CCN(C(c2ccccn2)c2c(C)[nH]c3ccccc23)CC1 (stereo unspecified),?,11.9µM*,?,1.41µM*,-12.0%,?
Cc1cc(C(=O)Nc2nc(C)c(C(=O)N(C)C)s2)ccc1[N+](=O)[O-],-12.5%,3.4%,-1.7%,-3.6%[59 µM],-5.5%,18.3%

# Bioassay records: PubChem BioAssay, National Center for Advancing Translational Sciences (NCATS)
